Shown are actives, neighbours in structure and some others; about 4% of the full set was active somewhere.
BoNT A protease: blocks Botulinum neurotoxin A light chain protease; inhibition, % at 10 µM; multiplex microsphere protease substrate cleavage, flow cytometry; 360,000 compounds, 0.17% hits; AID 588499; note: plate controls were buffer without enzyme for full effect and enzyme alone for no effect
DUSP3 inh: blocks human VHR1 dual specificity phosphatase. recombinant VHR phosphatase, pNPP absorbance. AID 1654. P51452. inhibition, % at 13.3 µM. 290,000 compounds, 0.52% hits; in the data active = inhibition above about 50%
Target sequence (P51452 whole entry, looked up): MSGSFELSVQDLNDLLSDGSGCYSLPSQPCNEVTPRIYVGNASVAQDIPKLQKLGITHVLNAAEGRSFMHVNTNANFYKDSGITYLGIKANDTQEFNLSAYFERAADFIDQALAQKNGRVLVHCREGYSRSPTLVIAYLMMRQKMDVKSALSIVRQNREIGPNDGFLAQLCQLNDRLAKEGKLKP
Anthrax LF prot: anthrax lethal factor protease inhibition; P15917; multiplex microsphere protease cleavage assay, LF; inhibition, % at 10 µM; 360,000 compounds, 0.12% hits; AID 588501; note: plate controls were buffer without enzyme for full effect and enzyme alone for no effect
Autofluor counter: counter-screen for toxin protease inhibitors: compound fluorescence | compound autofluorescence counterscreen, microsphere flow cytometry; hits give high values | fluorescence intensity (no concentration beside the values) | 360,000 compounds, 3.1% hits; in the data active = fluorescence intensity above about 16000; inconclusive = no clear call, values can overlap the other calls
MazF activator: increases E. coli MazEF RNase cleavage of RNA | activation, % at 20 µM | 350,000 compounds, 0.32% hits | FAM/BHQ RNA-DNA oligo cleavage fluorescence, 5 h | AID 504720 | P0AE70; in the data active = activation above about 50%
Target sequence (P0AE70 whole entry, looked up): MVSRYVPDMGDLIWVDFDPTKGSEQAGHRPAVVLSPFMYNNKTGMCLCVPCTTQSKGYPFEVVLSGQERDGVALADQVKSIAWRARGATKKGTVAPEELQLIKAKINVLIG
BoNT-F LC inh: inhibitors of Botulinum neurotoxin F light chain protease | Multiplex microsphere protease cleavage assay, flow cytometry | inhibition, % at 10 µM | 360,000 compounds, 0.22% hits; in the data active = inhibition above about 35%, passing the limit was not always enough; inconclusive = no clear call, values can overlap the other calls; note: plate controls were buffer without enzyme for full effect and enzyme alone for no effect
Active calls of the source: *; u = inconclusive; x = no result given. Cut-off read from the data, not from the text of the source, unless noted: active = inhibition above about 30%; inconclusive = no clear call, values can overlap the other calls; inactive = below that.

SMILES	BoNT A protease	DUSP3 inh	Anthrax LF prot	Autofluor counter	MazF activator	BoNT-F LC inh
NC(=O)C(c1ccc(Cl)cc1Cl)c1ncc(C(F)(F)F)cc1Cl (centres undefined)	u	24.7	0.0	19681*	-6.5	0.1
O=C(CSc1nnc(-c2ccc(S(=O)(=O)N3CCCC3)cc2)o1)NCc1ccco1	1.6	4.4	0.7	21711*	-2.2	3.3
O=C(O)CCS(=O)(=O)Cc1cccc(Cl)c1	-1.3	-8.0	-1.1	23460*	-7.3	-1.6
CCOC(=O)N1CCC(NC(=O)CSc2cc(=O)n(CC)c3ccccc23)CC1	3.4	7.6	4.0	21138*	-10.6	2.9
CCC(CC)CC1CN2CCc3cc(OC)c(OC)cc3C2CC1(O)CC (centres undefined)	0.2	x	-7.1	4182	-1.3	-8.9
COc1ccc(N2CC(O)=C(c3nc(-c4ccc(Br)cc4)cs3)C2=N)cc1	-0.7	8.3	-3.6	3926	21.6	0.6
CC1CCCCC1NC(=O)COC(=O)c1ccc(S(=O)(=O)NCc2ccco2)cc1 (centres undefined)	4.1	-17.1	-7.2	21167*	5.4	6.3
CCOC(=O)N1CCN(C(=O)c2nn(-c3cc(OC)cc(OC)c3)c(=O)c3ccccc23)CC1	x	-0.6	x	x	x	x
CCc1c(C)nc(N)n2c(SCC(=O)Nc3ccccc3OC)nnc12	-0.6	22.2	-0.4	23325*	6.2	-0.7
Cc1cc(=O)[nH]c(SCCCOc2ccc3c(c2)CCC3)n1	0.2	9.9	3.3	23738*	-2.3	-1.1
Cc1cc(=O)[nH]c2c(C)c(N)ccc12	0.9	29.0	0.2	23024*	-3.8	-1.9
CCc1ccc(/C=N\n2cnnc2)cc1	5.6	-2.7	u	3657	6.1	45.4*
Cc1ccccc1OC(C)C(=O)NCCC1=CCCCC1 (centres undefined)	-1.4	-1.5	-0.1	6521	2.0	-10.0
CCNc1nc(Oc2ccc(=O)[nH]n2)nc(SC)n1	0.4	9.9	0.6	3101	1.3	5.8
CN1CCN(NC(=O)CN2C(=O)/C(=C/c3ccccc3Cl)SC2=S)CC1	-1.4	-11.5	-4.1	16697*	-0.3	-5.8
COc1ccc(NC(=O)[C@H](COCc2ccccc2)NC(=O)OC(C)(C)C)cc1	-0.2	20.0	0.2	9750	-0.9	-0.9
Cc1nc(SCC(=O)c2ccc(F)cc2)n[nH]1	1.2	7.0	-0.2	21307*	5.4	2.5
O=C(NCCN1CCN(C(=O)c2cccs2)CC1)c1cccs1	-0.3	-1.3	0.2	22034*	-9.2	-0.1
CC1CCN(C(=O)c2ccc(NS(C)(=O)=O)cc2)CC1	u	-9.6	0.8	19949*	-9.0	0.5
CC(C(=O)Nc1nnc(C2CC2)s1)N1C(=O)C2CC=CCC2C1=O (centres undefined)	-0.8	x	-0.4	4099	-3.6	-1.2
CCn1c(SCC(=O)NC2CCCC2)nc2c1c(=O)n(C)c(=O)n2C	-0.1	15.8	-9.3	3545	10.4	-4.0
CN1C(=O)NC(=O)/C(=C/c2ccc([N+](=O)[O-])o2)C1=O	x	36.0	x	x	0.9	x
CCn1nnnc1SCC(=O)N1CCOCC1	-2.5	14.5	-6.2	4863	6.0	-18.9
COCCNC(=O)NC(=O)COC(=O)Cc1ccc2c(c1)OCCO2	-0.3	-15.0	0.1	22511*	-9.2	1.1
COC(=O)C1CCN(C(=O)c2ccccc2NC(C)=O)CC1	0.1	2.6	-5.0	8333	1.0	3.5
SMILES	BoNT A protease	DUSP3 inh	Anthrax LF prot	Autofluor counter	MazF activator	BoNT-F LC inh
CCN(CC)C(=O)CSc1nc2sc3c(c2c(=O)n1-c1ccc(C)cc1)CC(C)(C)SC3	-0.3	8.3	-3.6	3589	-15.2	14.3
COc1cc2c(cc1OC)C(COc1ccccc1OC)N(C(C)=O)CC2 (centres undefined)	0.6	35.4	-7.1	3312	3.8	31.5
CCOc1cc(NC(=O)CC(C)C)c(OCC)cc1NC(=O)CCn1nnc2ccccc21	-1.9	0.0	-2.4	21013*	-1.6	-5.3
Cc1ccc(Cc2c(-c3cccc(Br)c3)nc3c(Cl)cc(C(F)(F)F)cn23)cc1	2.0	x	-2.6	5793	x	7.7
CC12CN3CC(C)(CN(C1)C3c1cccs1)C2O (centres undefined)	-2.6	23.9	-3.9	17129*	7.0	-7.0
COc1ccc(C2C3=C(CC(C)(C)CC3=O)Nc3c2c(=O)[nH]c(=O)n3Cc2ccccc2)cc1OC (centres undefined)	-1.0	-7.9	-1.9	23655*	-5.8	-3.9
CC(NC(=O)c1ccc(-c2cc(C(F)(F)F)ccc2Cl)o1)c1ccccc1 (centres undefined)	u	21.3	1.4	20639*	-5.1	-0.2
Cc1ccc(C(=O)OCC(=O)N2CCOCC2)cc1	-2.2	20.4	-11.6	3492	12.3	2.0
COc1cc2nc(CC(C)C)n(NC(=O)c3ccccc3)c(=O)c2cc1OC	u	10.5	1.3	22766*	6.9	2.6
CCOC(=O)/C(=N\Nc1ccc(C(C)=O)cc1)c1csc(Nc2ccccc2)n1	0.3	11.5	0.0	2138	56.5*	1.3
CC1CCc2c(sc(NC(=O)C(=O)NCc3ccco3)c2C#N)C1 (centres undefined)	u	24.9	-10.3	20783*	-24.9	9.5
C=CCN1CC(c2nc3ccccc3n2Cc2cccc3ccccc23)CC1=O (centres undefined)	-1.2	16.8	-1.1	19853*	4.0	-3.2
O=S(=O)(c1ccc(F)c(F)c1)N1CCN(Cc2ccc3c(c2)OCO3)CC1	-0.1	-5.4	-3.3	3597	-8.4	-2.6
COc1ccc(Cc2nnc(SCc3nc4ccccc4c(=O)[nH]3)o2)cc1	0.7	9.7	5.2	6554	21.2	0.9
CCOC(=O)C1=C(c2ccccc2)Nc2ncnn2C1c1cc(OC)ccc1OC (centres undefined)	1.4	8.3	1.8	21867*	7.3	2.3
C/C(CCC(C)C)=N\NS(=O)(=O)c1ccc(C)c([N+](=O)[O-])c1	-0.3	8.5	-4.3	4517	81.7*	1.2
Cc1ccc(C)c(N2CCN(C(=O)c3ccc4c(c3)c(C)c(C)n4C)CC2)c1	-1.9	-5.9	-3.0	5724	0.9	-2.7
CC(NC(=O)CN(c1cccc(C(F)(F)F)c1)S(C)(=O)=O)c1ccccc1 (centres undefined)	2.3	-0.5	11.9	4340	8.4	u
COC(=O)c1sc(N)c(C(=O)OC)c1COC(=O)c1c(C)noc1C	5.5	10.2	-6.2	20148*	4.7	10.3
CCN(CC)S(=O)(=O)c1ccc(N2CCOCC2)c(NCC(=O)Nc2ccc(F)cc2)c1	-0.2	23.3	-1.6	3435	-0.6	6.7
O=C(N1CCOCC1)C1(c2ccc(Cl)cc2)CCCC1	0.3	21.3	-6.0	3169	5.7	0.0
O=C(CCc1cnccn1)NC1CCCc2c1cnn2-c1ccc(F)cc1F (centres undefined)	0.2	7.8	-2.0	2713	-1.5	-3.3
Cc1ccc(CNC(=O)CCCOc2cc(=O)n(C)c3ccccc23)o1	-0.7	-18.1	-7.9	6564	9.7	-9.5
O=S(=O)(Nc1ccccc1Cl)c1ccc(F)cc1	0.1	-9.2	-1.8	10059	-1.9	-2.4
N#C/C(=C(/O)c1ccc([N+](=O)[O-])o1)c1nc2ccccc2[nH]1	-1.2	3.3	-0.3	4677	141.5*	-0.4
Nc1nncn1C(=O)CCc1ccccc1	u	-11.0	-0.7	22172*	-0.9	-4.1

Screening data from PubChem BioAssay.
